Measured values taken from PubChem BioAssay.

assay: RPL19A-GFP modulators, yeast TOR pathway, confirmation, cell-based, S. cerevisiae, flow cytometry, cherry picks, mother/daughter gates (AID 2270); settings: S. cerevisiae RPL19A-GFP strain, 3 h, measured here: daughter cell gate, at 10 µM, stronger effect = lower value, 100 = same GFP as DMSO wells

**Q.** Which GFP response vs DMSO does the source give for `O=C(Nc1cccnc1)c1ccc(-c2ccc(Cl)cc2)o1` here?
**A.** Its GFP response vs DMSO is 93.9%.

**Q.** With `Oc1c(N=Nc2ccccn2)ccc2ccccc12` as the compound, how does the GFP response vs DMSO read?
**A.** Its GFP response vs DMSO is 83.8%.

**Q.** For `Cc1cccn2c(=O)c3cc(C(=O)NCCc4ccccc4)c(=N)n(CCCn4ccnc4)c3nc12`, which GFP response vs DMSO is on record?
**A.** The GFP response vs DMSO was 94.7%.

**Q.** With `Cc1ccc(CS(=O)(=O)c2ncc(Cl)c(C(=O)Nc3nnc(C(C)C)s3)n2)cc1` as the compound, how does the GFP response vs DMSO read?
**A.** Its GFP response vs DMSO is 96.1%.

**Q.** For `Oc1ccc2ccccc2c1N=Nc1nccs1`, which GFP response vs DMSO is on record?
**A.** Its GFP response vs DMSO is 98.1%.

**Q.** For `Oc1c(CN2CCN(c3ccc(F)cc3)CC2)cc(Cl)c2cccnc12`, which GFP response vs DMSO is on record?
**A.** Its GFP response vs DMSO is 102%.

**Q.** Which GFP response vs DMSO does the source give for `Oc1ccc(Br)cc1/C=N/Nc1ccccn1` here?
**A.** The GFP response vs DMSO was 92.3%.

**Q.** Which GFP response vs DMSO does the source give for `O=C(/C=C/Sc1ncn[nH]1)c1ccc(Cl)cc1` here?
**A.** Its GFP response vs DMSO is 106%.

**Q.** For `C/C(=N\Nc1ncnc2sc(C)c(C)c12)c1ccccn1`, which GFP response vs DMSO is on record?
**A.** The GFP response vs DMSO was 112%.

**Q.** For `CC(=O)Nc1ccc(Nc2cc(C)nc3c(-c4ccc(Cl)cc4)c(C)nn23)cc1`, which GFP response vs DMSO is on record?
**A.** The GFP response vs DMSO was 94.4%.

**Q.** With `O=C1C=CC(=O)N1c1ccc(N2CCCCC2)cc1` as the compound, how does the GFP response vs DMSO read?
**A.** The GFP response vs DMSO was 86.8%.

**Q.** With `CCn1c(/C=C/c2ccc([N+](=O)[O-])o2)nc2ccccc2c1=O` as the compound, how does the GFP response vs DMSO read?
**A.** The GFP response vs DMSO was 143%.

**Q.** Which GFP response vs DMSO does the source give for `COc1ccc(C(=O)NC(=S)NNC(=O)CCc2ccccc2)cc1` here?
**A.** The GFP response vs DMSO was 104%.

**Q.** For `Cc1ccc(-c2noc(CCC(=O)Nc3ccccc3C)n2)cc1`, which GFP response vs DMSO is on record?
**A.** The GFP response vs DMSO was 97%.

**Q.** Which GFP response vs DMSO does the source give for `Nc1c(C(=O)c2cccs2)sc2nsc(SCCN3CCCCC3)c12` here?
**A.** Its GFP response vs DMSO is 110%.

**Q.** Which GFP response vs DMSO does the source give for `Cc1[nH]c(-c2ccccn2)nc(=S)c1Cl` here?
**A.** The GFP response vs DMSO was 98.1%.

**Q.** Which GFP response vs DMSO does the source give for `CCCCC(=O)O[C@]1(C(=O)CO)CC[C@H]2[C@@H]3CCC4=CC(=O)CC[C@]4(C)[C@H]3[C@@H](O)C[C@@]21C` here?
**A.** The GFP response vs DMSO was 96.4%.

**Q.** Which GFP response vs DMSO does the source give for `Nc1ccccc1SC(C[N+](=O)[O-])c1ccccc1` (stereo not given) here?
**A.** Its GFP response vs DMSO is 96.3%.

**Q.** With `N/C(=N\OC(=O)c1ccccc1Cl)c1ccc(Cl)cc1` as the compound, how does the GFP response vs DMSO read?
**A.** Its GFP response vs DMSO is 101%.

**Q.** Which GFP response vs DMSO does the source give for `Cc1[nH][nH]c(=O)c1C(c1ccc(-c2ccc(Cl)cc2)o1)c1c(C)[nH][nH]c1=O` here?
**A.** Its GFP response vs DMSO is 102%.

**Q.** Which GFP response vs DMSO does the source give for `Cc1ccc(/C=C2/C(=O)ON=C2c2ccccc2)o1` here?
**A.** The GFP response vs DMSO was 87.7%.

**Q.** With `C[n+]1ccc(/C=C/c2c[nH]c3ccccc23)cc1` as the compound, how does the GFP response vs DMSO read?
**A.** Its GFP response vs DMSO is 105%.

**Q.** For `Cc1cc(O)c(C(=O)/C=C/c2c(F)c(F)c(F)c(F)c2F)c(=O)o1`, which GFP response vs DMSO is on record?
**A.** Its GFP response vs DMSO is 103%.

**Q.** Which GFP response vs DMSO does the source give for `Cc1cc(O)ccc1NC(=O)c1ccccc1` here?
**A.** The GFP response vs DMSO was 98.4%.

**Q.** For `CCOc1ccc(Nc2ccc(C(=O)O)cc2[N+](=O)[O-])cc1`, which GFP response vs DMSO is on record?
**A.** The GFP response vs DMSO was 98.4%.

**Q.** For `O=C1C=CC(=O)N1c1cccc(-c2ccccc2)c1`, which GFP response vs DMSO is on record?
**A.** The GFP response vs DMSO was 84.3%.

**Q.** Which GFP response vs DMSO does the source give for `Cc1cccc(C)c1NC(=O)C(Cl)C(=O)c1ccccc1` (stereo not given) here?
**A.** The GFP response vs DMSO was 87.6%.

**Q.** With `O=C(NC(=S)NNC(=O)c1cnccn1)c1ccc(F)cc1` as the compound, how does the GFP response vs DMSO read?
**A.** The GFP response vs DMSO was 91.7%.

**Q.** With `CCCc1[nH]nc2c1C(c1ccccc1OC)C(C#N)=C(N)O2` (stereo not given) as the compound, how does the GFP response vs DMSO read?
**A.** The GFP response vs DMSO was 94.4%.

**Q.** Which GFP response vs DMSO does the source give for `CCCNC(=O)COC(=O)c1ccc(S(=O)(=O)N2CCCC2)cc1` here?
**A.** Its GFP response vs DMSO is 89.4%.

**Q.** Which GFP response vs DMSO does the source give for `CC(C)(C)C(=O)NC(=S)NNC(=O)c1ccc(-c2ccccc2)cc1` here?
**A.** Its GFP response vs DMSO is 84.5%.

**Q.** With `O=C1Oc2ccccc2C(=O)/C1=C/c1ccccc1O` as the compound, how does the GFP response vs DMSO read?
**A.** Its GFP response vs DMSO is 89.3%.

**Q.** Which GFP response vs DMSO does the source give for `O=C(Nc1ccccc1)c1nnsc1S(=O)(=O)c1ccc(Cl)cc1` here?
**A.** The GFP response vs DMSO was 87.8%.

**Q.** With `CCCc1cc(NCc2ccccn2)n2nc(C)c(-c3ccccc3)c2n1` as the compound, how does the GFP response vs DMSO read?
**A.** The GFP response vs DMSO was 88%.

**Q.** Which GFP response vs DMSO does the source give for `Cc1cc(C)nc(S/C=C/C(=O)c2ccccc2)n1` here?
**A.** Its GFP response vs DMSO is 101%.

**Q.** Which GFP response vs DMSO does the source give for `Cc1nn2c(NCc3ccccn3)c3c(nc2c1-c1ccccc1)CCC3` here?
**A.** Its GFP response vs DMSO is 85.7%.

**Q.** With `CC(NCCS(=O)(=O)c1ccc(Cl)cc1)c1cccc(Cl)c1` (stereo not given) as the compound, how does the GFP response vs DMSO read?
**A.** The GFP response vs DMSO was 96.4%.

**Q.** For `CCCOc1ccc(C(=O)NNC(=S)NC(=O)CC)cc1`, which GFP response vs DMSO is on record?
**A.** Its GFP response vs DMSO is 103%.

**Q.** Which GFP response vs DMSO does the source give for `O=C(c1ccc(Cl)c([N+](=O)[O-])c1)N1CCN(c2ccccc2)CC1` here?
**A.** The GFP response vs DMSO was 101%.

**Q.** For `O=C(c1ccc2c(c1)OCO2)N1CCN(c2ccccc2)CC1`, which GFP response vs DMSO is on record?
**A.** Its GFP response vs DMSO is 97.1%.
